Data on 19 molecules can be found in PubChem BioAssay (EPA / NIEHS).

Active and inactive are the calls of the source. Rule for the calls: active = hit-call score of the fitted dose curve at least 0.9, where 1 is the maximum; inactive = score below 0.9.

A word on the AC50: it is the concentration giving half of the maximal activity seen.

The assay can be described thus: CEETOX_H295R_11DCORT: CeeTox H295R High-throughput Steroidogenesis Assay for 11-Deoxycortisol (11DCORT) (AID 2283432).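 For AC50: 11-deoxycortisol secreted into the medium measured by LC-MS/MS.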 The conditions noted are these: actives raise or lower the signal. Here is the method: CEETOX_H295R is a cell-based, multiplexed-readout assay that uses H295R, a human adrenal gland cell line, with measurements taken at 48 hours after chemical dosing in a 96-well plate.CEETOX_H295R_11DCORT is one of 23 assay component(s) measured or calculated from the CEETOX_H295R assay. It is designed to make measurements of hormone induction, a form of inducible reporter, as detected with absorbance signals by HPLC-MS-MS technology.Data from the assay component CEETOX_H295R_11DCORT was analyzed into 1 assay endpoint. This assay endpoint, CEETOX_H295R_11DCORT, was analyzed with bidirectional fitting relative to DMSO as the negative control and baseline of activity. Using a type of inducible reporter, gain or loss-of-signal activity using HPLC-MS-MS was used to understand synthesis of 11-Deoxycortisol in H295R cell line at 48hr of chemical exposure. To generalize the intended target to other relatable targets, this assay endpoint is annotated to the steroid hormone intended target family, where the subfamily is glucocorticoids.
Cell culture and media preparation procedures were conducted in accordance with OECD Test No. 456 guidelines, with minor modifications. H295R cells (ATCC CRL-2128) were expanded for 5 passages and frozen in batches in liquid nitrogen. Prior to the steroidogenesis assay, H295R cells were thawed and passed at least 4 times. The maximum passage was 10. Cells were maintained in a 1:1 mixture of DMEM/F12 supplemented with 5ml/L ITS+ Premix (BD Bioscience) and 12.5 ml/L Nu-Serum (BD Bioscience). After seeding cells into 96-well plates at 50-60% confluency, cells were allowed to adhere overnight. Prior to chemical testing, culture medium was replaced with 175 uL medium containing 10 uM forskolin to stimulate steroidogenesis for 48 hours. Following prestimulation, forskolin medium was replaced with medium containing test chemical solubilized in DMSO (ensuring a final concentration of 0.1% DMSO). Test chemicals were incubated for 48 hours, then the medium was removed and split into 2 vials containing approximately 75uL each, and stored at -80 C prior to hormone analysis. For steroid quantification, media samples were shipped to OpAns, LLC (Durham, NC) on dry ice, and samples were thawed to room temperature prior to liquid-liquid extraction. Steroid hormones were extracted from media samples using methyl tertbutyl ether (MTBE). An extra derivatization with dansyl chloride was included for estrogen (estrone and estradiol) detection only. Steroid hormones were separated by HPLC, eluted using a reverse phase C18 gradient with electrospray positive ionization, followed by quantification by tandem mass spectrometry (MS/MS). Data were acquired on a MassHunter Workstation Acquisition version B03.01 (Agilent Technologies, Inc.) and processed using MassHunter Quantitative Analysis for QQQ. Accuracy was determined for each hormone analyte from 3 standards to determine upper and lower limits of quantification (ULOQ and LLOQ, respectively) using a 7-point standard curve. Precision and accuracy of the extraction and quantification methods were calculated as the percent relative standard deviation (%RSD) of the spiked standards and percent spiked standard recovered, respectively. The goal was to achieve 100% accuracy (i.e., recover all spiked-in standard at quantification with minimal loss during run time) and good precision (i.e., have %RSD <15% to ensure reproducibility). Test medium was removed following chemical exposure, and cell viability was evaluated in the same wells by MTT. MTT procedures were as follows: after removal of test medium, 500 uL of 0.5 mg/ml of 3-[4,5-dimethylthiazol-2-y]2,5-diphenyltetrazoliumbromide solution was added to the cells. Following a 4-hour incubation at 37 C and 5% CO2 to allow formazan-crystal formation, the MTT solution was removed and blue formazan salt crystals were solubilized using 500uL anhydrous isopropanol with shaking for 20 minutes. […]
For the molecule `O=S1OC[C@@H]2[C@H](CO1)[C@]1(Cl)C(Cl)=C(Cl)[C@@]2(Cl)C1(Cl)Cl` (some centres undefined), the concentration at half-maximal activity (AC50) is 39.7 µM (active). With `Cc1cc(Cl)ccc1O`, the molecule was called inactive. As to `Cc1ccccc1OP(=O)(Oc1ccccc1C)Oc1ccccc1C`, the molecule was classed as inactive. Still for that read-out and setting: the value for `Oc1cccc(-c2ccccc2)c1` was “inactive”.

Take `Cc1cc(C(C)(C)c2ccc(O)c(C)c2)ccc1O`: the AC50 is 5 µM (active). On to `C[C@]12CC[C@@H](O)C[C@@H]1CC[C@@H]1[C@@H]2CC[C@]2(C)C(=O)CC[C@@H]12`, for which the call was inactive. Regarding `COc1ccc(N)cc1`, the result was inactive.

Regarding `CC(C)=CC1C(C(=O)OCc2cccc(Oc3ccccc3)c2)C1(C)C` (centres undefined), the AC50 is 29.3 µM (active). For `O=[N+]([O-])c1ccc(Nc2ccccc2)cc1`, the molecule was called inactive. For `CCCCCCCCCCCCN(C)C`, the outcome was inactive. With `COC(=O)Nc1cccc(OC(=O)Nc2cccc(C)c2)c1`, the half-maximal activity concentration (AC50) is 9.94 µM (active). As to `CCC[CH2][Sn]([Cl])([Cl])[CH2]CCC`, the molecule was called inactive.

With `CC(C)(COCC1CO1)COCC1CO1` (centres undefined), the call was inactive. Same read-out and setting: the value for `OC(Cc1ccccc1Cl)(Cn1[nH]cnc1=S)C1(Cl)CC1` (centres undefined) was “inactive”. Take `OC(Cc1ccccc1Cl)(Cn1cncn1)C1(Cl)CC1` (centres undefined): the AC50 was 11.8 µM (active).

For `CC(C)(C)c1ccccc1O`, the outcome was inactive.

As for `CCOP(=O)(OCC)OC(=CCl)c1ccc(Cl)cc1Cl`, the AC50 was 5.43 µM (active). On the same count and under the same terms, the value for `CCOCn1c(-c2ccc(Cl)cc2)c(C#N)c(Br)c1C(F)(F)F` was 15.3 µM (active). The same measure, in the same setting: the value for `CCOP(=S)(OCC)O/N=C(\C#N)c1ccccc1` was 82.5 µM (active).
